Experimental findings from ChEMBL document CHEMBL3988442, “University of Dundee, Small-Polar-MMV Screening Library” (2021) are described below.

Structures are written as SMILES. Screen size: about 48,000 compounds; about 13,000 (27%) showed an effect of 50% or more. The list shows a part of the results.

The test system of the test is Wolbachia pipientis. In words: Anti-Wolbachia Cell-Based Screen. The format is functional. Details: scale not given: in the data most compounds retested in dose-response had high values. The note with it: 5 µM.
Regarding `N#Cc1ccccc1OCCN1CCN(C(=O)C2CCCC2)CC1`, the “Percent Effect” value is on record as -2.024%.
Regarding `CCN1CCN(c2ccc(F)cc2C(C)NCc2ccnn2C)CC1` (stereo not drawn), the “Percent Effect” value is given as -1.019%.
`Cc1nc(C(=O)N2CCCCC2c2ccc(CN(C)C)cc2)c(C)o1` (stereo not drawn): the “Percent Effect” value was -1.477%.
For the molecule `Cn1c(=O)n(C)c2nc(Br)c(CC(=O)c3ccccc3)n2c1=O`, the “Percent Effect” value was 113.8%.
As for `COc1cccc(CCNC(=O)CCS(=O)(=O)C2CCCC2)c1`, the “Percent Effect” value is given as 1.804%.
Turning to `COc1cccc(N2CCN(C(=O)c3ccc(=O)n(C)c3)CC2)c1`, the “Percent Effect” value is -5.711%.
In the case of `Cc1noc(C2CCCN(CC(=O)N3CCc4ccccc4C3)C2)n1` (stereo not drawn), the “Percent Effect” value is 4.147%.
In the case of `Cc1ccc(NC(C)C(=O)NCc2cccs2)cc1Cl` (stereo not drawn), the “Percent Effect” value is -17.21%.
As to `CC1CCCN(c2ccc(C(N)=O)cc2NC(=O)CC2=CCNCC2)C1` (stereo not drawn), the “Percent Effect” value was determined as 16.61%.
Regarding `c1ccc2c(NCC3(N4CCOCC4)CCSC3)ncnc2c1` (stereo not drawn), the “Percent Effect” value is recorded as -37.37%.
Under `COCCN1CCC(CNC(=O)Nc2ccc(-c3ccccc3)cc2)C1` (stereo not drawn) stands -0.2028%; under `N#Cc1ccc(NCCNc2ccc(C(F)(F)F)cn2)nc1`, -10.16%.
`c1[nH]c(CC2CCCC2)nc1CN1CCCC2(CCOC2)C1` (stereo not drawn): the “Percent Effect” value is given as -3.102%.
Turning to `O=C(O)C(F)(F)F.O=C(O)C(F)(F)F.c1cncc(-c2ncnc3c2CCN(Cc2ccsc2)CC3)c1`, the “Percent Effect” value was 91.57%.
With `CN(Cc1ccccc1)CC(O)Cn1cnc2ccccc2c1=O` (stereo not drawn), the “Percent Effect” value came to 5.606%.
Regarding `Cc1ccc(=O)n(Cc2nc(C(C)OCC(C)C)no2)n1` (stereo not drawn), the “Percent Effect” value is given as -10.1%.
On to `Cc1ccc(C(=O)N2CCC3(CC2)CC(c2ccccc2)C(=O)N3)cn1.O=C(O)C(F)(F)F` (stereo not drawn), for which the “Percent Effect” value is -11.02%.
For the molecule `Cc1cccc(C(C(=O)NCCCc2nnc3ccccn23)N(C)C)c1` (stereo not drawn), the “Percent Effect” value stood at -0.5328%.
Regarding `Cc1ccc(CN2CCc3ncnc(C4CC4)c3CC2)s1.O=C(O)C(F)(F)F`, the “Percent Effect” value came to -13.47%.
For `O=C(c1ccc2c(c1)COC2)N1CCC(Nc2cccnn2)CC1`, the “Percent Effect” value is reported as 2.056%.
Under `NC(=O)CSCCC(=O)NCC1CC1` stands 101.8%; under `COc1ccc(C(=O)N2CC(c3ccncc3)C2)c(OC)c1OC`, -3.767%; under `COCCC(=O)N1CCC(c2nc(O)cc(-c3ccncc3)n2)C1` (stereo not drawn), 95%.
As to `CCCc1cncnc1N1CCC(NCc2ccncc2)CC1`, the “Percent Effect” value was 5.564%.
In the case of `CCn1nc(C)c(CN(CCCN(C)C)Cc2ccccn2)c1C`, the “Percent Effect” value is 80.15%.
Under `CCc1nc(Cn2c(=O)n(C)c3ccccc32)no1` stands -3.957%; under `Cc1ccc(CCNc2ncc(C)c(-c3ccnn3C)n2)s1`, -9.646%; under `Cc1nc(CN(C)Cc2nc(-c3sccc3C)oc2C)no1`, -9.354%.
Under `CN1CCC(c2cccc(Cc3ccccc3)n2)CC1` stands 111.8%; under `CC(C)Cc1noc(CN2CCOCC2C)n1` (stereo not drawn), 87.61%.
Consider `CNS(=O)(=O)CCNC(=O)[C@@]12CNC[C@@H]1CN(C1CCCC1)C2`, for which the “Percent Effect” value is -0.715%.
Under `O=C(O)C(=O)O.c1csc(-c2noc(C3CN(Cc4ccc5c(c4)CCO5)C3)n2)c1` stands 26.44%; under `COc1ccc(-c2noc(CN3CCc4cncnc4C3)n2)cc1`, -16.15%.
As to `N#Cc1cc(F)c(NCc2ccc(F)cc2)c(F)c1`, the “Percent Effect” value is reported as 53.8%.
For the molecule `CC(=O)N[C@@H]1Cc2ccccc2[C@H]1Nc1cc(C2CC2)ncn1`, the “Percent Effect” value was -3.919%.
Turning to `Cn1cc(N2CC3(CCN(Cc4cccs4)CC3)OCC2=O)cn1.O=C(O)C(F)(F)F`, the “Percent Effect” value is reported as 13.04%.
As to `CCc1nc(CN2CCCN(c3nc4ccccc4o3)CC2)no1`, the “Percent Effect” value is given as 1.249%.
In the case of `Cc1cc(-c2ccc(=O)n(C3CCN(S(=O)(=O)N(C)C)CC3)n2)c(C)o1`, the “Percent Effect” value is reported as 95.62%.
Under `COc1ccc(Oc2ncccc2NC(=O)N2CCOCC2C)cc1` (stereo not drawn) stands -2.613%; under `CCCN(C)C(=O)c1cc(Br)cc(S(=O)(=O)N2CCOCC2)c1F`, 6.063%.
For `CCN(CC)CC1CN(CCc2ccccc2)Cc2nccn2C1.O=C(O)C(F)(F)F.O=C(O)C(F)(F)F` (stereo not drawn), the “Percent Effect” value was 77.99%.
For `CC(NC(=O)c1cccc[n+]1[O-])C1CC1` (stereo not drawn), the “Percent Effect” value is -12.99%.
On to `Cc1cnc(N)nc1NCCSCc1[nH]cnc1C`, for which the “Percent Effect” value worked out at -14.55%.
With `CCCc1cc(NC2CCN(Cc3ccccn3)CC2)n2nccc2n1`, the “Percent Effect” value is listed as 4.154%.
Under `CS(=O)(=O)c1ccc(NC(=O)CSc2ccc3c(c2)CCC3)cc1` stands 1.625%; under `NC(=O)c1csc(C(=O)N2CCCCC2Cn2cccn2)c1` (stereo not drawn), -5.921%; under `CO[C@@H]1CCN(c2ncc(F)cn2)[C@@H]2CN(Cc3cccnc3)C[C@@H]21.O=C(O)C(F)(F)F.O=C(O)C(F)(F)F.O=C(O)C(F)(F)F`, -6.486%.
Under `COCCNC(=O)CN1CC=C(n2c(C)nc(=O)c3ccccc32)CC1` stands 80.87%.
`Cc1ccc(C2CCCCCN2Cc2cn(C)nc2C)cc1` (stereo not drawn): the “Percent Effect” value is on record as 6.787%.
As for `COc1ccc(CN2C[C@H]3CN(Cc4ccncc4)C(=O)[C@H]3C2)cc1.O=C(O)C(F)(F)F.O=C(O)C(F)(F)F`, the “Percent Effect” value is listed as -3.011%.
On to `N#Cc1ccc(S(=O)(=O)NC(=O)C2CC2)c(C(F)(F)F)c1`, for which the “Percent Effect” value came out at 6.344%.
As for `CCOc1ccc(NC(=O)NC2CCc3[nH]ncc3C2)cn1` (stereo not drawn), the “Percent Effect” value is given as -9.557%.
With `CCOC(=O)[C@H]1[C@@H](O)C(=O)N(C)C12CCN(C(=O)OCC)CC2`, the “Percent Effect” value was 113.4%.
Under `CCN1C[C@H]2C3(CCN(S(C)(=O)=O)CC3)CC[C@@]2(C(=O)N(C)C)C1.O=C(O)C(F)(F)F` stands -24.55%; under `CN(Cc1ccco1)C(=O)CN1CCc2ccccc2C1`, -0.07899%.
Under `CCC1=N[C@@]2(CC[C@@H]3CN(CC(C)C)C[C@@H]32)C(=O)N1.O=C(O)C(F)(F)F` stands -10.58%; under `CN1CCN(C[C@@H]2OC[C@H]3CN(Cc4cccc(F)c4)CC[C@H]32)CC1.O=C(O)C(F)(F)F.O=C(O)C(F)(F)F.O=C(O)C(F)(F)F`, -7.407%; under `CCC[C@@H]1CN(C(=O)c2ccccc2-c2ncc[nH]2)C[C@H]1N(C)C`, 29.83%.
Under `O=C(NCC(O)COc1cccc(F)c1)C1(c2ccc(F)cc2)CC1` (stereo not drawn) stands -1.107%; under `CCOc1ccc(NC(=O)N2CCOC(C(N)=O)C2)cc1C` (stereo not drawn), 95.69%; under `Cc1ccc(NCc2cnc3n2CCN(c2ncccn2)CC3)nn1`, 97.55%.
On to `COc1ccc(C)c2c1N(C(=O)c1cnc(C)s1)CCC2`, for which the “Percent Effect” value is reported as 46.61%.
Under `CC(C)c1ncc2c(n1)CN(Cc1nc(-c3cccs3)no1)CC2` stands 1.311%.
With `CC(C)(C)Cc1noc2ncc(C(=O)N3CCCSCC3)cc12`, the “Percent Effect” value is listed as -8.808%.
Regarding `O=c1n(Cc2ccc(C(F)(F)F)cc2)nc2ncccn12`, the “Percent Effect” value amounted to 133.4%.
Turning to `COc1ccccc1Oc1ncccc1CNC(=O)[C@@H](C)NC(C)=O`, the “Percent Effect” value is recorded as -4.174%.
Regarding `CC1c2ncc(COc3cccnc3)n2CCN1C(=O)C1=CCCC1.O=C(O)C(F)(F)F` (stereo not drawn), the “Percent Effect” value is 6.564%.
Under `CC(C)(O)CCc1cccc(C(=O)NCc2nccs2)c1` stands 1.829%; under `N#Cc1ccc(F)c(CN(CC(=O)N2CCCC2)CC2CCCO2)c1` (stereo not drawn), -8.762%; under `CCc1ccc(CCC(=O)N2CCOCC2c2ncon2)cc1` (stereo not drawn), 5.794%.
As to `CC(C)(C)c1cn2c(n1)C(CNCc1cnn3ccccc13)CCC2` (stereo not drawn), the “Percent Effect” value worked out at 3.116%.
Take `CC1CN(C(=O)NCCCn2cncn2)CCO1` (stereo not drawn): the “Percent Effect” value is -6.452%.
On to `CN(C)CCOCC1CN(Cc2ccsc2)Cc2ccnn2C1.O=C(O)C(F)(F)F.O=C(O)C(F)(F)F.O=C(O)C(F)(F)F` (stereo not drawn), for which the “Percent Effect” value was -16.3%.
In the case of `Cn1nccc1CN1CCCC(COc2ccccc2F)C1` (stereo not drawn), the “Percent Effect” value is listed as 162.8%.
Under `O=C(NCc1cnn2cccnc12)c1cccc(CC2CCNCC2)c1` stands 4.069%; under `CC(C)(C)CN1CCCC2(CCN(C(=O)c3cn[nH]c3)C2)C1` (stereo not drawn), -0.3441%.
Consider `CS(=O)(=O)N1CCc2ncc(CNC(=O)C3CCC3)n2CC1`, for which the “Percent Effect” value is on record as 95.01%.
Turning to `CC(C)CN1CC[C@@H]2[C@H](CC1)N(S(C)(=O)=O)CCS2(=O)=O.O=C(O)C(F)(F)F`, the “Percent Effect” value was determined as 96.88%.
Turning to `CC(C)c1nncn1CCNC(=O)c1c(O)cc(F)cc1F`, the “Percent Effect” value stood at 158.6%.
For `Cc1ccc(F)c(NS(=O)(=O)c2cc3c(c(C(=O)O)c2)OCCO3)c1`, the “Percent Effect” value was 118.3%.
As to `Cl.c1cc(CNCc2ccc(Cn3cncn3)cc2)c2c(c1)OCCO2`, the “Percent Effect” value is on record as 98.52%.
For `CC(C)N1CCC(N2CCC(C(=O)N(C)C)CC2)CC1.O=C(O)C(F)(F)F.O=C(O)C(F)(F)F`, the “Percent Effect” value is listed as 105.3%.
For the molecule `O=C(O)C1(Oc2ccc3ccccc3c2)CCN(c2ccncc2)CC1`, the “Percent Effect” value is given as -19.78%.
On to `CCN(CC)Cc1cc(C(=O)N2CCCC(CC)(C(=O)O)C2)c(C)o1` (stereo not drawn), for which the “Percent Effect” value is given as 1.255%.
Under `Cc1cccc(-n2c(C)cc(C(=O)N3CCn4c(C)nnc4C3)c2C)c1` stands 1.537%.
With `O=C(NCc1ccccc1)NCC1CCN(Cc2ccsc2)CC1`, the “Percent Effect” value came out at 116.2%.
As to `CCc1noc(C(C)N2CCC(NC(=O)c3ccc(C)s3)CC2)n1` (stereo not drawn), the “Percent Effect” value is given as -3.823%.
As for `O=C(CO)N1CCc2onc(Cn3cccn3)c2C1`, the “Percent Effect” value is given as 6.984%.
Under `Cc1ccnc(NC(=O)c2cccc(OCc3nnnn3C)c2)c1` stands 92.28%; under `O=C(O)c1cccnc1CN(Cc1ccsc1)C1CC1`, -4.109%; under `COc1ncccc1C(=O)N1CCCC1c1c(C)n[nH]c1C` (stereo not drawn), -9.272%.
In the case of `O=C(Nc1ccccc1)C1CCCN(C(=O)Cn2cncn2)C1` (stereo not drawn), the “Percent Effect” value was 9.271%.
For `CCCn1[nH]cc/c1=N\C(=O)CN1CCCC1Cn1nc(C)nc1C` (stereo not drawn), the “Percent Effect” value was determined as -1.859%.
Under `CC(C)Nc1ccnc(N2Cc3cnc(C(C)(C)C)nc3C2)n1` stands 10.33%; under `COc1cccc(N2CCC(CNC(=O)N(C)Cc3ccco3)C2)c1` (stereo not drawn), -2.761%; under `O=C(Cc1ccsc1)N1C[C@@H]2COC[C@]2(COc2cccnc2)C1`, 95.21%.
Under `O=C(O)C(F)(F)F.O=C([C@H]1C[C@H]2OCC[C@H]2N(Cc2ccoc2)C1)N1CCCO1` stands 7.487%.
On to `CN(c1cccnn1)[C@@H]1CC[C@@H]2CN(Cc3ccccc3C(=O)O)C[C@@H]21`, for which the “Percent Effect” value was found to be 106.4%.
On to `COc1ccc(CN2C[C@@H]3CCCO[C@@H]3[C@H](NS(C)(=O)=O)C2)cc1.O=C(O)C(F)(F)F`, for which the “Percent Effect” value is -19.78%.
For the molecule `O=C(C1=CCCC1)N1CCC[C@]2(C[C@@H](OCc3ccncc3)CO2)C1.O=C(O)C(F)(F)F`, the “Percent Effect” value worked out at -18.3%.
With `COc1nn(C)c2c1CCCN(S(=O)(=O)c1cccs1)C2`, the “Percent Effect” value is 2.697%.
Take `CN1CCC(Cc2cc(N(C)C)ncn2)C1` (stereo not drawn): the “Percent Effect” value turned out to be 110.8%.
As to `Cc1nc(C)n(CC2CCCN(CCOc3cccc(C#N)c3)C2)n1` (stereo not drawn), the “Percent Effect” value is given as -2.683%.
